According to PubChem BioAssay (NCATS):
Records with an inconclusive call do not appear. A number with no mark means an inactive call. Activity calls are given as the source filed them. Calls come from the whole dose curve; as a rule, active = well fitted inhibition curve with a large enough effect; inconclusive = small, poorly fitted or top-dose-only effect; inactive = flat fitted curve, though single readings scatter.

tested on: CP325; experiment: qHTS profiling for inhibitors of Plasmodium falciparum proliferation (AID 504749); note: nearly all actives have a fitted effect of over 60% in size;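 for activity, negative = inhibition: 0% = DMSO vehicle and full inhibition = artemisinin control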; settings: P. falciparum in erythrocytes, SYBR Green DNA, 72 h; series mostly up to 28.7 µM; activity, negative = inhibition: at the top concentration
How it was run: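 P. falciparum-infected erythrocytes (0.3% parasitemia, 2.5% hematocrit final) were exposed to compounds for 72 h at 37 C in 5% CO2, then lysed with SYBR Green buffer overnight at room temperature; parasite DNA fluorescence was normalized to artemisinin and DMSO controls.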
Potency is the fitted concentration of half-maximal effect.

First: CCCCCCCCCCCCCCCC(=O)OC[C@H](O)[C@H]1OC[C@@H](O)[C@@H]1O
Second: CCCCCCCCCCCC(=O)OCC(O)C1OCC(O)C1O (stereo not given)
The “activity, negative = inhibition” value of the first is higher: 10.3% for the first, -3.74% for the second.

Compared with `C[C@H]1OC(OC2C(O)[C@@H](O)C(OC3C(O)[C@@H](O)C(O)O[C@@H]3CO)O[C@@H]2CO)[C@H](O)C(O)C1N[C@H]1C=C(CO)[C@@H](O)[C@H](O)C1O` (stereo not given in full), `NC[C@@H]1O[C@H](OC2[C@@H](CO)O[C@@H](OC3[C@H](O)[C@H](N)C[C@H](N)[C@H]3OC3O[C@H](CO)[C@@H](O)[C@H](O)[C@@H]3N)[C@H]2O)C(N)[C@H](O)[C@@H]1O` (stereo not given in full) is higher in “activity, negative = inhibition” value: 0.41% for the first, 1.24% for the second.

First: CCN(CC)CC(=O)Nc1c(C)cc(C)cc1C
Second: CN(C)CC/C=C1\c2ccccc2COc2ccc(CC(=O)O)cc21
The “activity, negative = inhibition” value of the first is higher: -14.6% for the first, -14.8% for the second.

Compared with `NC(=O)c1ncn(C2OC(CO)C(O)C2O)c1N` (stereo not given), `Nc1nc(F)nc2c1ncn2[C@@H]1O[C@H](CO)[C@@H](O)[C@H]1O` is higher in “activity, negative = inhibition” value: -1.57% for the first, -0.657% for the second.

Going from `CC1(Cn2ccnn2)[C@H](C(=O)O)N2C(=O)C[C@H]2S1(=O)=O` (stereo not given in full) to `COc1cccc(OC)c1C(=O)NC1C(=O)N2C1SC(C)(C)C2C(=O)O` (stereo not given), the “activity, negative = inhibition” value falls from 0.235% to -0.86%.

First: CCCC(=O)O[C@]1(C(=O)COC(C)=O)CC[C@H]2C3C[C@H](F)C4=CC(=O)C=CC4(C)[C@@]3(F)[C@@H](O)CC21C (stereo not given in full)
Second: CC(=O)OCC(=O)[C@@]1(O)CCC2C3C[C@H](C)C4=CC(=O)C=CC4(C)C3C(O)CC21C (stereo not given in full)
The “activity, negative = inhibition” value of the first is higher: 15.8% for the first, -2.26% for the second.

First: OCCN1CC(O)C(O)C(O)C1CO (stereo not given)
Second: OCC1O[C@H](Oc2ccc(O)cc2)C(O)C(O)C1O (stereo not given in full)
The “activity, negative = inhibition” value of the first is lower: -3.52% for the first, 3.11% for the second.

First: CC(CCC(=O)O)C1CCC2C3C(=O)C[C@@H]4CC(=O)CC[C@@]4(C)C3CC(=O)[C@]12C (stereo not given in full)
Second: CC[C@@H]1/C=C(\C)C[C@H](C)C[C@H](OC)[C@H]2O[C@@](O)(C(=O)C(=O)N3CCCC[C@H]3C(=O)O[C@H](/C(C)=C/[C@@H]3CC[C@H](Cl)[C@H](OC)C3)[C@H](C)[C@@H](O)CC1=O)[C@H](C)C[C@@H]2OC
The “activity, negative = inhibition” value of the first is lower: -0.861% for the first, 3.64% for the second.

Compared with `O=C(OC[C@@H]1O[C@@](O)(COC(=O)c2cccnc2)[C@H](OC(=O)c2cccnc2)[C@H]1OC(=O)c1cccnc1)c1cccnc1`, `Cc1ccc(S(=O)(=O)NC(=O)NC(C)Cc2ccccc2)cc1` (stereo not given) is higher in “activity, negative = inhibition” value: -4.41% for the first, -0.0085% for the second.

First: O=[N+]([O-])O[C@H]1CO[C@H]2[C@@H]1OC[C@H]2O
Second: CC1(C)OC[C@@H]2O[C@@]3(C(=O)O)OC(C)(C)O[C@@H]3[C@@H]2O1
The “activity, negative = inhibition” value of the first is lower: -7.27% for the first, -7.22% for the second.

Compared with `OCCOC[C@H]1O[C@H](OCCO)[C@H](OCCO)[C@@H](OCCO)[C@@H]1OCCO` (tested in a mixture with another compound), `CC1OC(OCC2OC(Oc3c(-c4ccc(OCCO)c(OCCO)c4)oc4cc(OCCO)cc(O)c4c3=O)C(O)C(O)C2O)[C@@H](O)C(O)C1O` (stereo not given in full) is higher in “activity, negative = inhibition” value: -12% for the first, -4.83% for the second.

Compared with `C[S+](C)CC[C@H](N)C(=O)O`, `NC(=O)NC(CCC(=O)O)C(=O)O` (stereo not given) is higher in “activity, negative = inhibition” value: -1.78% for the first, 0.465% for the second.

Going from `NC(=O)C1CC2(NC(=O)NC2=O)c2cc(F)ccc2O1` (stereo not given) to `Cc1ccccc1N1C(=O)c2cc(N)ccc2N/C1=C\F`, the “activity, negative = inhibition” value rises from -3.41% to 0.448%.

Going from `CN1[C@@H]2CC[C@@H]1CC(OC(=O)[C@H](CO)c1ccccc1)C2` (stereo not given in full) to `O=C1C(I)=CC(=C(c2cc(I)c(O)c(I)c2)c2ccccc2C(=O)O)C=C1I`, the “activity, negative = inhibition” value falls from 1.14% to -10.4%.

Going from `C/C1=C2/[N-]C(C(CC(N)=O)[C@@]2(C)CCC(=O)NCC(C)OP(=O)([O-])O[C@H]2[C@@H](O)[C@@H](n3cnc4cc(C)c(C)cc43)O[C@@H]2CO)[C@]2(C)N=C(/C(C)=C3N=C(/C=C4N=C1C(CCC(N)=O)C\4(C)C)[C@@H](CCC(N)=O)[C@]\3(C)CC(N)=O)[C@@H](CCC(N)=O)[C@]2(C)CC(N)=O.CC(=O)O.[Co]` (stereo not given in full) to `CC1OC(OC2CCC3(C)C(CCC4C3CC(O)C3(C)C(C5=CC(=O)OC5)CCC43O)C2)CC(O)C1OC1CC(O)C(OC2CC(O)C(OC3OC(CO)C(O)C(O)C3O)C(C)O2)C(C)O1` (stereo not given), the “activity, negative = inhibition” value falls from -6.48% to -9.54%.

In the case of `CC1(C)C2CC[C@]1(C)[C@@H](O)C2`, the “activity, negative = inhibition” value is reported as -2.99%.

For `CCCCC(=O)OCC(=O)[C@]1(O)Cc2c(O)c3c(c(O)c2[C@H](OC2CC(NC(=O)C(F)(F)F)C(O)C(C)O2)C1)C(=O)c1c(OC)cccc1C3=O` (stereo not given in full), the Potency was 3380 nM (active).
With `C[C@H]1[C@@H](OC(=O)CCC(=O)O)OC2OC3(C)CC[C@H]4[C@H](C)CC[C@@H]1[C@@]24OO3` (stereo not given in full) the Potency was 6 nM (active).
With `COc1cc2c(cc1O)CCN[C@@]21CS[C@H]2c3c(OC(C)=O)c(C)c4c(c3C(COC1=O)N1C2C2c3c(cc(C)c(OC)c3O)CC([C@@H]1O)N2C)OCO4` (stereo not given in full) the Potency was 0.5 nM (active).
`C[n+]1c2cc(N)ccc2cc2ccc(N)cc21` was tested, and the Potency was 953 nM (active).
In the case of `CC[C@@]1(O)C[C@H](O[C@H]2C[C@@H](N(C)C)[C@@H](O[C@H]3C[C@@H](O)[C@@H](O[C@H]4CCC(=O)[C@@H](C)O4)[C@@H](C)O3)[C@@H](C)O2)c2c(cc3c(c2O)C(=O)c2c(O)cccc2C3=O)[C@H]1C(=O)OC`, the Potency is reported as 849 nM (active).
In the case of `CCC(C(=O)O)C1OC(C(C)C(O)C(C)C(=O)C(CC)C2OC3(C=CC(O)C4(CCC(C)(C5CCC(O)(CC)C(C)O5)O4)O3)C(C)CC2C)C(C)CC1C` (stereo not given), the Potency is reported as 84.9 nM (active).
In the case of `COC1CC2CCC(C)[C@](O)(O2)C(=O)C(=O)N2CCCCC2C(=O)OC(C(C)CC2CCC(O)C(OC)C2)CC(=O)C(C)/C=C(/C)C(O)C(OC)C(=O)C(C)CC(C)C=CC=C/C=C\1C` (stereo not given in full), the Potency is reported as 5360 nM (active).
For `CN[C@H](C)CCC=C(C)C`, the Potency was 757 nM (active).

In the case of `CC(=O)N[C@H]1[C@H](O[C@@H]2c3ccc(c(Cl)c3)Oc3cc4cc(c3O[C@@H]3O[C@H](CO)[C@@H](O)[C@H](O)C3C)Oc3ccc(cc3Cl)C[C@H]3NC(=O)[C@@H](N)c5ccc(O)c(c5)Oc5cc(O)cc(c5)[C@H](NC3=O)C(=O)N[C@H]4C(=O)N[C@H]3C(=O)N[C@@H]2C(=O)N[C@@H](C(=O)O)c2cc(O)cc(O[C@H]4O[C@H](CO)[C@@H](O)C(O)[C@@H]4O)c2-c2cc3ccc2O)O[C@H](CO)[C@@H](O)[C@@H]1O` (stereo not given in full), the “activity, negative = inhibition” value is reported as 0.544% [at 12.8 µM].
